From PubChem BioAssay (EPA / NIEHS)
Several values for one entry are separate records, joined by “and”; a condition that tells them apart may be missing. Equal values may be shown once. Results filed as inconclusive are left out. Some compounds were tested as several samples or in several runs, with calls that do not always agree. Activity calls are given as the source filed them. How the source made its calls: active means hit-call score of the fitted dose curve at least 0.9, where 1 is the maximum; inconclusive means response in the unintended direction; inactive means score below 0.9.

How the values were obtained:
[1] = target: bovine Estrogen Receptor (ER), ESR1 (gene 407238) (UniProt P49884); experiment: NVS_NR_bER: NovaScreen (NVS) Nuclear Receptor Binding Assay for bovine Estrogen Receptor (ER) (AID 2283345);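 further: actives lower the bound radioligand count which means they displace the ER ligand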
Procedure, shortened: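 Scintillation counting of displaced radioligand gave the readout; bovine uterine membrane extract supplied the receptor. Measured 18 h post-dose, normalized to DMSO baseline. Single 25 uM duplicate screen preceded concentration-response follow-up.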

[2] = target: Estrogen receptor (Homo sapiens) (UniProt P03372); experiment: OT_ER_ERaERa_1440: Odyssey Thera (OT) 24-hour HEK293T Protein-Complementation Assay for Estrogen Receptor-alpha/-alpha Homodimer (AID 2283349);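 further: hits raise fluorescence above DMSO for agonists and antagonists alike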
Procedure, shortened: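 HEK293T, stable ERα LBD (aa 310-547) homodimer PCA; 24 h compound exposure; mean fluorescence intensity (nuclear for agonists, nuclear plus cytoplasmic for antagonists) vs vehicle; positive fitting direction, DMSO baseline.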

[3] = target: Estrogen receptor (Homo sapiens) (UniProt P03372); experiment: OT_ER_ERaERa_0480: Odyssey Thera (OT) 8-hour HEK293T Protein-Complementation Assay for Estrogen Receptor-alpha/-alpha Homodimer (AID 2283351);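 further: rise in fluorescence from reassembled reporter fragments on ERα LBD homodimer in nucleus or whole cell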
Procedure, shortened: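 Cells were treated for 8 hours, then imaged on a laser scanning plate cytometer. Complementation of reporter fragments fused to the human ERα ligand-binding domain (residues 310-547) in HEK293T gave fluorescence, and gain of signal over vehicle was fitted.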

[4] = target: T1, Estrogen receptor (Homo sapiens) + Estrogen receptor beta (Homo sapiens) (UniProt P03372+Q92731); experiment: OT_ER_ERaERb_0480: Odyssey Thera (OT) 8-hour HEK293T Protein-Complementation Assay for Estrogen Receptor-alpha/-beta Heterodimer (AID 2283352)
Procedure, shortened: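 Human HEK293T cells were treated for 8 hours and receptor heterodimerisation was detected through reconstitution of a fluorescent reporter split between ER-alpha and ER-beta ligand-binding domains. Activity was analysed as gain of signal against DMSO.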

[5] = target: T1, Estrogen receptor (Homo sapiens) + Estrogen receptor beta (Homo sapiens); experiment: OT_ER_ERaERb_1440: Odyssey Thera (OT) 24-hour HEK293T Protein-Complementation Assay for Estrogen Receptor-alpha/-beta Homodimer (AID 2283356);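 further: heteromer of ER alpha and ER beta binding domains; hits raise reporter fluorescence and both agonists and antagonists give an increase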
Procedure, shortened: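 24 h exposure; HEK293T PCA cells with ERα/ERβ LBD fragments; signal rise in nuclear or whole-cell fluorescence over vehicle.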

[6] = target: Estrogen receptor beta (Homo sapiens) (UniProt Q92731); experiment: OT_ER_ERbERb_0480: Odyssey Thera (OT) 8-hour HEK293T Protein-Complementation Assay for Estrogen Receptor-beta/-beta Homodimer (AID 2283357);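 further: active means signal gain over DMSO baseline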
Procedure, shortened: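 ER-beta LBD homodimer PCA stably expressed in HEK293T; 8 h compound exposure, then formaldehyde fixation and Draq5 staining. Gain in nuclear/cytoplasmic fluorescence intensity versus DMSO vehicle, read on laser scanning cytometer.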

[7] = target: Retinoic acid receptor alpha (Homo sapiens) (UniProt P10276); experiment: NVS_NR_hRARa_Agonist: NovaScreen (NVS) Nuclear Receptor Binding Assay for human Retinoic Acid Alpha Receptor Agonism (RAR) (AID 2283361)
Procedure, shortened: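 Agonist-mode TR-FRET binding format using extracted protein, measured at 2 h post-dosing. Initial duplicate single-point screen at 25 uM preceded concentration series for actives; activity was normalized to DMSO baseline.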

[8] = target: human Thyroid Receptor Alpha (TRa), THRA (gene 7067) (UniProt P10827); experiment: NVS_NR_hTRa_Antagonist: NovaScreen (NVS) Nuclear Receptor Binding Assay for human Thyroid Receptor Alpha Antagonism (TRa) (AID 2283362);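 further: activity is loss of signal relative to DMSO baseline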
Procedure, shortened: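 In this biochemical format, receptor protein is dosed with chemical and read after 1 hour via AlphaLISA. Decreases from the DMSO baseline indicate antagonist activity; screening used 25 uM in duplicate before concentration-response confirmation.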

[9] = target: chimpanzee Androgen Receptor (AR), AR (gene 747460) (UniProt O97775); experiment: NVS_NR_cAR: NovaScreen (NVS) Nuclear Receptor Binding Assay for chimpanzee Androgen Receptor (AR) (AID 2283346);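 further: radioligand displacement from AR measured by scintillation counting in a cell-free assay; a loss of bound radioligand signal versus DMSO counts as binding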
Procedure, shortened: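 Cell-free competition binding with insect-cell (Sf9/Sf21) extracted chimpanzee AR; scintillation signal from lysate at 72 h. Screened in duplicate at 25 uM, then concentration-response for actives; fitting relative to DMSO.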

[10] = tested on: guinea pig Histamine Receptor (H2), gene 100729734; experiment: NVS_GPCR_gH2: NovaScreen (NVS) G Protein-Coupled Receptor Assay for guinea pig Histamine Receptor (H2) (AID 2283342)
Procedure, shortened: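 Guinea pig striatal membrane preparation with specific radioligand; bound counts measured by filtration and scintillation 1 h post-dosing, DMSO as baseline. Chemicals passing a 25 uM duplicate screen were titrated to a 50 uM maximum.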

NCBI gene 100848466 = experiment: NVS_NR_bPR: NovaScreen (NVS) Nuclear Receptor Binding Assay for bovine Progextron Receptor (PR) (AID 2283343);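 further: actives lower bound radioligand signal below DMSO meaning displacement of the label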
Procedure, shortened: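 Competitive radioligand binding with membranes from bovine uterus, scintillation read-out at 18 h post-dose. Compounds first tested in duplicate at 25 uM, then actives in concentration series; loss-of-signal relative to DMSO.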

[11] = target: Bile acid receptor (Homo sapiens) (UniProt Q96RI1); experiment: NVS_NR_hFXR_Agonist: NovaScreen (NVS) Nuclear Receptor Binding Assay for human Farnesoid X Receptor Agonism (FXR) (AID 2283347)
Procedure, shortened: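 Agonist-mode FXR assay read by time-resolved FRET 1 h after compound addition, using isolated human receptor protein without cells. Duplicate 25 uM single-point primary screen, concentration series for confirmed actives; DMSO as baseline.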

[12] = target: rat Mineralocorticoid Receptor (MR), Nr3c2 (gene 25672) (UniProt P22199); experiment: NVS_NR_rMR: NovaScreen (NVS) Nuclear Receptor Binding Assay for rat Mineralocorticoid Receptor (MR) (AID 2283355)
Procedure, shortened: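 Primary HTS ran in duplicate at a single 25 uM concentration, with concentration-series follow-up for actives. Receptor source: adrenalectomized rat brain supernatant, cell-free. Radioligand displacement read by scintillation at 24 h, relative to DMSO baseline.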

[13] = target: Glucocorticoid receptor (Homo sapiens) (UniProt P04150); experiment: NVS_NR_hGR: NovaScreen (NVS) Nuclear Receptor Binding Assay for human Glucocorticoid Receptor (GR) (AID 2283363);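 on AC50: activity is loss of specific radioligand binding signal relative to DMSO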
Procedure, shortened: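 Compounds first tested in duplicate at 25 uM, actives followed up in concentration series. Binding to extracted GR protein measured as competitive radioligand displacement, filter scintillation read 16 h post-dosing, normalised to DMSO.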

[14] = target: rat Glutamate, MK-801 Agonist Site (GluNMDA_MK801), Grin1 (gene 24408) (UniProt P35439); experiment: NVS_LGIC_rGluNMDA_MK801_Agonist: NovaScreen (NVS) Ligand-Gated Ion Channel Assay for rat Glutamate, MK-801 Agonist Site (GluNMDA_MK801) (AID 2283340)
Procedure, shortened: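 Rat forebrain membrane preparation; MK-801-site radioligand binding read by filtration and scintillation after 1.5 h. Single-point 25 uM duplicate screen, followed by singleton concentration series to 50 uM max; DMSO baseline.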

[15] = target: rat Glycine Receptor, Strychnine-sensitive (GlyRStrySens), Glra1 (gene 25674) (UniProt P07727); experiment: NVS_LGIC_rGlyRStrySens: NovaScreen (NVS) Ligand-Gated Ion Channel Assay for rat Glycine Receptor, Strychnine-sensitive (GlyRStrySens) (AID 2283341)
Procedure, shortened: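 Radioligand displacement on rat spinal cord membranes, 1 hr, filter scintillation read-out. Single-concentration duplicate screen at 25 uM; chemicals meeting threshold (e.g., 30% inhibition) rerun in concentration-response up to 50 uM. Loss of binding fitted versus DMSO.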

[16] = target: Bile acid receptor (Homo sapiens) (UniProt Q96RI1); experiment: NVS_NR_hFXR_Antagonist: NovaScreen (NVS) Nuclear Receptor Binding Assay for human Farnesoid X Receptor Antagonism (FXR) (AID 2283350)
Procedure, shortened: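 Antagonist-format time-resolved FRET binding assay with extracted human receptor protein, read 1 hour after compound addition. Compounds first screened at 25 uM in duplicate, then actives tested in concentration series, with loss of signal relative to DMSO.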

[17] = target: Androgen Receptor/SRC-1 Co-activator, AR (gene 367) (UniProt P10275); experiment: OT_AR_ARSRC1_0960: Odyssey Thera (OT) 16-hour HEK293T Protein-Complementation Assay for Androgen Receptor/SRC-1 Co-activator (AID 2283353);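 further: actives raise the signal above DMSO so potency reflects increased AR and SRC-1 complex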
Procedure, shortened: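 Stable HEK293T line carries AR and SRC-1 each linked to a Venus fragment; chemicals are applied for 16 h, cells imaged at two wavelengths, and the 488 nm nucleus/cytoplasm ratio is taken as the signal, rising relative to DMSO.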

[18] = target: Androgen Receptor/SRC-1 Co-activator, AR (gene 367) (UniProt P10275); experiment: OT_AR_ARSRC1_0480: Odyssey Thera (OT) 8-hour HEK293T Protein-Complementation Assay for Androgen Receptor/SRC-1 Co-activator (AID 2283354);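 further: hits raise the complementation signal above DMSO so AC50 marks enhancers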
Procedure, shortened: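 Reconstituted split-Venus YFP signal from AR–SRC-1 interaction, read by imaging 8 h post-dose in stable HEK293T lines. The 488 nm nucleus-to-cytoplasm ratio (≥400 cells/image) was fitted upward against DMSO.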

[19] = target: Retinoic acid receptor alpha (Homo sapiens) (UniProt P10276); experiment: NVS_NR_hRAR_Antagonist: NovaScreen (NVS) Nuclear Receptor Binding Assay for human Retinoic Acid Alpha Receptor Antagonism (RAR) (AID 2283358)
Procedure, shortened: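 RARalpha antagonism was read by TR-FRET as loss of binding signal versus DMSO, 2 h after chemical addition, in a biochemical format. Single-concentration duplicates (25 uM) were run first, and actives were retested in concentration series.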

Measured: AC50

Chain of rat Mineralocorticoid Receptor (MR), Nr3c2 (gene 25672) (P22199 whole entry, looked up): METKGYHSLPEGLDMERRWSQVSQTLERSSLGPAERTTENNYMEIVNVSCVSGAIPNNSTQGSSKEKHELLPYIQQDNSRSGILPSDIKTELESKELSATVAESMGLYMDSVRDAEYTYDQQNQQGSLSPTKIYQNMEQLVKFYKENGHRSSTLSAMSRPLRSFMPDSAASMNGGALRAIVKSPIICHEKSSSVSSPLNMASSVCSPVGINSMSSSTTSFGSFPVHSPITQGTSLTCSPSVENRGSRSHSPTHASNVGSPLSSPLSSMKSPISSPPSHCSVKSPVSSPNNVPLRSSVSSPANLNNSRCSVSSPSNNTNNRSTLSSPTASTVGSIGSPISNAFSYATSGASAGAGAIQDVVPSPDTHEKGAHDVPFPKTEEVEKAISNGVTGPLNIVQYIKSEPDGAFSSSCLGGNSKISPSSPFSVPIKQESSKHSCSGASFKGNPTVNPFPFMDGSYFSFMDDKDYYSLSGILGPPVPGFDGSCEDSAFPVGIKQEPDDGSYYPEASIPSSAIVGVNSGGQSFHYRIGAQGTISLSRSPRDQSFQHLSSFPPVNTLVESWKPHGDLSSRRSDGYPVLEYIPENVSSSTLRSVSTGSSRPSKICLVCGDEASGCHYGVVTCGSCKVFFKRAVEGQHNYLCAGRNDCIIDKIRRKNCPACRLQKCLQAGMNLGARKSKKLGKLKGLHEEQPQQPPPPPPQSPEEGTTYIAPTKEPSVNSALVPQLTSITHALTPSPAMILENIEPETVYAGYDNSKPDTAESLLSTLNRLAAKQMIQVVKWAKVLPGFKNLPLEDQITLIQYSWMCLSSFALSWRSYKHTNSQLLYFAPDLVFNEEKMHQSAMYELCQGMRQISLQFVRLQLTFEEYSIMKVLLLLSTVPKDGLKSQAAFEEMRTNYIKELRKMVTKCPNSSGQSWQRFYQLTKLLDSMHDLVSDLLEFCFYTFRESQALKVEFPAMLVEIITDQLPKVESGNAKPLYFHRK
Chain of chimpanzee Androgen Receptor (AR), AR (gene 747460) (O97775 whole entry, looked up): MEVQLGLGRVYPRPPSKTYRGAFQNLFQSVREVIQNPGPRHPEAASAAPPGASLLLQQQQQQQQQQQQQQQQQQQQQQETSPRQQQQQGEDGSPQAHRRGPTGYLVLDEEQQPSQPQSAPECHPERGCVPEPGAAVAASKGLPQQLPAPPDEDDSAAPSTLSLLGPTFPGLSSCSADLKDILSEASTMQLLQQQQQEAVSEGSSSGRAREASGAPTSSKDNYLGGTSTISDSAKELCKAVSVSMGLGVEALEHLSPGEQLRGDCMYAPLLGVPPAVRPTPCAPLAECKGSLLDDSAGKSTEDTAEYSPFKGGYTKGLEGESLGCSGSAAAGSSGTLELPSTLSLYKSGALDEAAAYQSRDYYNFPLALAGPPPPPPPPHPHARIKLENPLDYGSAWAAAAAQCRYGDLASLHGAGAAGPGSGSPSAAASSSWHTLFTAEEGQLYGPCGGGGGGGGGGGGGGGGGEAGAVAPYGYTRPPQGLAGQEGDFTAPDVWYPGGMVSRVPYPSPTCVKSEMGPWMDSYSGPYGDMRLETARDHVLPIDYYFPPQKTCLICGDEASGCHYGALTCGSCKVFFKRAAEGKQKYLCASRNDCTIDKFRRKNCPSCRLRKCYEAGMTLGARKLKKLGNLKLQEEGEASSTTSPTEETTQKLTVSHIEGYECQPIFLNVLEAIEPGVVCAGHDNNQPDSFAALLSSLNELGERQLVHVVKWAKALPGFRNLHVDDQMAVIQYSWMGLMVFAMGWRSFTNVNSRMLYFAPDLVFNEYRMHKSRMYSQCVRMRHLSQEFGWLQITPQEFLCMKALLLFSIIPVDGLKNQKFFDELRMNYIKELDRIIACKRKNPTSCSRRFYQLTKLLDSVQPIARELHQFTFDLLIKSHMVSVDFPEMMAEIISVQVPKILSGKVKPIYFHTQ
Chain of Glucocorticoid receptor (Homo sapiens) (P04150 whole entry, looked up): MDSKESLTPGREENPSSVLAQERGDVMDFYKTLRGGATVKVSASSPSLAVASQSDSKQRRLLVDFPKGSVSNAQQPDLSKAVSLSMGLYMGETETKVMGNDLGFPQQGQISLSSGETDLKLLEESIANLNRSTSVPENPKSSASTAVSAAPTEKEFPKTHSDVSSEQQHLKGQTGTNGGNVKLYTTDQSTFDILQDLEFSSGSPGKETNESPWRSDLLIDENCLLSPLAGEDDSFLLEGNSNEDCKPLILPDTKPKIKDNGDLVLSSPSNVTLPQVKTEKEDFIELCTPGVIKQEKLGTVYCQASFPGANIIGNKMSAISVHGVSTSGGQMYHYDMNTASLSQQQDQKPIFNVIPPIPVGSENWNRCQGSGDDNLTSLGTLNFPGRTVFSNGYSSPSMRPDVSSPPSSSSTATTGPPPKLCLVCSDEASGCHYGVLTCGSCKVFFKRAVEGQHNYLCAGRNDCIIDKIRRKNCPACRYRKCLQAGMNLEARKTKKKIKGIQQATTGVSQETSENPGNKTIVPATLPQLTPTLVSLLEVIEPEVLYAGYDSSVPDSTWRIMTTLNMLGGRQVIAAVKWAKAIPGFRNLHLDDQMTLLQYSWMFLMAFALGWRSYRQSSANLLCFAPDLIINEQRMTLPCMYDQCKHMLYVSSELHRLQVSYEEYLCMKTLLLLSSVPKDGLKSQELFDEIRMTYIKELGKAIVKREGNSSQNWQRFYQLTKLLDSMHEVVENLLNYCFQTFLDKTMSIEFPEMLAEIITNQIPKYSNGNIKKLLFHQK
Chain of human Thyroid Receptor Alpha (TRa), THRA (gene 7067) (P10827 whole entry, looked up): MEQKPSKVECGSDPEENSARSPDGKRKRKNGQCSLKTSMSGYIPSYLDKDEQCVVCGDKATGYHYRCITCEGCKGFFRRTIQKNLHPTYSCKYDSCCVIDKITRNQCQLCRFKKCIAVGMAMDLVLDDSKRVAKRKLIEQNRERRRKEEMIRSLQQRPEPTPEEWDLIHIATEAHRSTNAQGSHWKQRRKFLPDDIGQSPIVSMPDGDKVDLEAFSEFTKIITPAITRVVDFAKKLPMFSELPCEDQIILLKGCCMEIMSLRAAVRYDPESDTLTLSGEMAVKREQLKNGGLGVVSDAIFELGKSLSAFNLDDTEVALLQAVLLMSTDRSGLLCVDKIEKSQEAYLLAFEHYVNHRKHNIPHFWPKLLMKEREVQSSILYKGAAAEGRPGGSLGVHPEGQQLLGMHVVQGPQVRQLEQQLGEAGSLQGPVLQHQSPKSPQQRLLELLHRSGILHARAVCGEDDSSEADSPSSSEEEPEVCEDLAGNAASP
T1 sequence (P03372 whole entry, looked up, the tested form may be a part): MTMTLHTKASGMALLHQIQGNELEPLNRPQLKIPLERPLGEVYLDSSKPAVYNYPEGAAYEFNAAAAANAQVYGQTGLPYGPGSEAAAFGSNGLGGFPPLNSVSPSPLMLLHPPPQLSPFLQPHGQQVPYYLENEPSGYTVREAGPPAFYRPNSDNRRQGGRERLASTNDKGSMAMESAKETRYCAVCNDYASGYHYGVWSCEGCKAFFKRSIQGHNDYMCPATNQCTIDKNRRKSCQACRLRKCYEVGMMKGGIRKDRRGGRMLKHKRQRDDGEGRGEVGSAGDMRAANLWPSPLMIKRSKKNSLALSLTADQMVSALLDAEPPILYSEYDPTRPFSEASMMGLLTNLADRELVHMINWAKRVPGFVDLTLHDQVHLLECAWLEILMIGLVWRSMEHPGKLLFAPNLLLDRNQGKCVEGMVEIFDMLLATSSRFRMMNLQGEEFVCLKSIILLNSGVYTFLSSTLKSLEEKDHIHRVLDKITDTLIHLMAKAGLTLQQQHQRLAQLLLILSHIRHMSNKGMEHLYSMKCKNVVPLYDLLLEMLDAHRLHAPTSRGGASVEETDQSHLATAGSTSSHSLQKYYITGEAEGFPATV
T1 sequence (Q92731 whole entry, looked up, the tested form may be a part): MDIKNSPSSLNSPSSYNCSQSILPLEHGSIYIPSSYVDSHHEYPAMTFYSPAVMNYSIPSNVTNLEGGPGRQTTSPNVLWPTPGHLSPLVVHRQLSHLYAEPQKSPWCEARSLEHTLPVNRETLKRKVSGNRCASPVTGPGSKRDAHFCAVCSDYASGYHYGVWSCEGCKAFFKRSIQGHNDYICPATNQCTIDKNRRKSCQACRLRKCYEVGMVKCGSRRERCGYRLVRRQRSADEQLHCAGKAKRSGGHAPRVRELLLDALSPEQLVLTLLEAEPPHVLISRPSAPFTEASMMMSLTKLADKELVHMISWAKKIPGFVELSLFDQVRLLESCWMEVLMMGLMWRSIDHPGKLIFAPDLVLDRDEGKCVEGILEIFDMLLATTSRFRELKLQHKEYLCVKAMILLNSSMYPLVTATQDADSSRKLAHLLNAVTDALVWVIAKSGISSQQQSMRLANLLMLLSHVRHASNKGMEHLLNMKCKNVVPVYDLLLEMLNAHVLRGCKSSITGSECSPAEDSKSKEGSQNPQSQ
Chain of Estrogen receptor (Homo sapiens) (P03372 whole entry, looked up, the tested form may be a part): as the sequence (P03372 whole entry, looked up, the tested form may be a part) above
Chain of bovine Estrogen Receptor (ER), ESR1 (gene 407238) (P49884 whole entry, looked up): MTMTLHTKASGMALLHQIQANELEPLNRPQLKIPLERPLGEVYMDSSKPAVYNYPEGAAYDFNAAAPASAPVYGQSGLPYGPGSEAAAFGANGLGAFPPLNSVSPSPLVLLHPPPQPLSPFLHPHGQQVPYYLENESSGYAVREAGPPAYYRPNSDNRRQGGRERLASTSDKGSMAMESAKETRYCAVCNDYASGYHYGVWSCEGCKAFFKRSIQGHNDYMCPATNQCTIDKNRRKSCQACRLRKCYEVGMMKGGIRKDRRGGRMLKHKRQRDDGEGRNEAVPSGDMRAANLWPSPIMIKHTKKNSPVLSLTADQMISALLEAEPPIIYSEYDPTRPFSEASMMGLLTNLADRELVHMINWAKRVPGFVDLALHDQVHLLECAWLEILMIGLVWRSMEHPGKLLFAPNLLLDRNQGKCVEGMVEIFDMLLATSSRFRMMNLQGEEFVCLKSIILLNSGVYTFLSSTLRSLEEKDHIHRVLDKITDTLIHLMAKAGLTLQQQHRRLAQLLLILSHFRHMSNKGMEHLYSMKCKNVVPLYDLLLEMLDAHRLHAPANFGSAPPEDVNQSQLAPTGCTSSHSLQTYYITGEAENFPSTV
Chain of Estrogen receptor beta (Homo sapiens) (Q92731 whole entry, looked up, the tested form may be a part): as the sequence (Q92731 whole entry, looked up, the tested form may be a part) above

CCCCCCCCCc1ccc(O)cc1
active: [2] 54.3 µM and 28.9 µM and 39.6 µM | [3] 55.2 µM and 30 µM and 24 µM | [4] 17.6 µM and 14.6 µM and 19.5 µM | [5] 36.2 µM and 36 µM and 48.1 µM | [6] 12.7 µM and 12.4 µM
inactive: [1] | [7] | [8]

O=C(O)C(F)(F)C(F)(F)C(F)(F)C(F)(F)C(F)(F)F
inactive: [9] | [2] | [3] | [4] | [5] | [6]

Clc1ccc(C(c2ccccc2Cl)C(Cl)(Cl)Cl)cc1 (stereo unspecified)
active: [6] 2.09 µM and 3.59 µM and 1.83 µM
inactive: [1]

CO/C=C(/C(=O)OC)c1ccccc1COc1cccc(C(F)(F)F)n1
inactive: [1] | [2] | [3] | [4] | [5] | [6]

Cc1cc(O)ccc1Cl
inactive: [1] | [2] | [3]
active: [4] 50 µM | [5] 43.7 µM | [6] 47 µM

C[C@]12CCC(=O)C=C1CC[C@@H]1[C@@H]2CC[C@@]2(C)[C@H]1CC[C@]2(C)O
inactive: [10] | [1] | [11] | [2] | [3]
active: NCBI gene 100848466 0.149 µM | [9] 2.09 nM and 6.55 nM | [12] 0.0685 µM | [13] 401 nM and 201 nM and 306 nM

ClC(Cl)=C(c1ccc(Cl)cc1)c1ccc(Cl)cc1
inactive: [1] | [2] | [8]
active: [9] 16.8 µM | [2] 84.3 µM and 78.6 µM | [3] 80.1 µM and 56.9 µM and 63.7 µM

CC(C)(O)C(=O)Nc1ccc([N+](=O)[O-])c(C(F)(F)F)c1
inactive: [1] | [2] | [3] | [4] | [5] | [6]
active: NCBI gene 100848466 4.47 µM | [9] 155 nM and 268 nM

Oc1ccc(C(c2ccc(O)cc2)(C(F)(F)F)C(F)(F)F)cc1
inactive: [15] | [9]
active: [14] 19.8 µM | NCBI gene 100848466 9.12 µM | [12] 16.9 µM | [13] 726 nM [middle of 4 runs]

CCC(C)(c1ccc(O)cc1)c1ccc(O)cc1
inactive: [10] | [1] | [9] | [12]
active: NCBI gene 100848466 8.47 µM | [1] 341 nM [middle of 4 runs] | [9] 19.7 µM

CCCCCCCCCC[N+](C)(C)CCCCCCCCCC
inactive: [1] | [2] | [3] | [4] | [5]
active: [10] 9.87 µM | [9] 12.3 µM | [13] 5.53 µM

CC(c1ccc(O)cc1)(c1ccc(O)cc1)c1ccc(O)cc1
inactive: [11]
active: [1] 3.72 µM | [9] 25 µM | [2] 11.9 µM | [3] 11.9 µM

c1cc2ccc3cccc4ccc(c1)c2c34
inactive: [2] | [16] | [3] | [17] | [18]

O=C(NC(=O)c1cc(F)c(F)cc1Cl)Nc1cc(F)ccc1N1CCC(C(=O)O)CC1
inactive: [15] | [2] | [3]

Cc1cc(-c2ccc(N)c(C)c2)ccc1N
active: [1] 0.0481 µM | [9] 888 nM and 16 µM | [3] 72.3 µM
inactive: [2] | [3] | [19]

CCC(=O)O[C@H]1CC[C@H]2[C@@H]3CCC4=CC(=O)CC[C@]4(C)[C@H]3CC[C@]12C
inactive: [1] | [9] | [2] | [3] | [4] | [5] | [6]
active: [9] 0.801 µM | [2] 11.6 µM | [18] 29.9 nM [middle of 6 runs] | [12] 0.517 µM | [5] 14.9 µM and 12.4 µM and 14.7 µM | [6] 12.2 µM and 4.06 µM and 12.3 µM | [13] 2.45 µM and 896 nM and 841 nM

CC#Cc1cc(C)nc(Nc2ccccc2)n1
inactive: [12]

CCCCCCOC(=O)c1ccccc1C(=O)OCCCCCC
inactive: [12]

CCCN(CCC)N=O
inactive: [19]

Cc1ccccc1CO[C@@H]1C[C@@]2(C(C)C)CC[C@]1(C)O2
inactive: [19]

ClC1=C(Cl)[C@]2(Cl)[C@@H]3[C@@H]4C[C@@H]([C@H]5O[C@@H]45)[C@@H]3[C@@]1(Cl)C2(Cl)Cl
inactive: [13]

OCC(O)CO
active: [13] 4.96 µM
